Counter-ions that a name gives are not always drawn.
What was measured:
Test in all cases: Euclidean distance of Cell Painting phenotypic profile (signed KS, 77 features) to DMSO centroid (dimensionless distance); higher = stronger phenotypic change vs DMSO (phenoactivity)
Conditions in all cases: 48 h; 5 or 10 uM (library dependent)
786-O = tested on: 786-O
In short: (§1)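 Harmony extracted 77 features from 20X confocal images (9 fields/well) of stained cells, scoring each as a signed Kolmogorov-Smirnov statistic against same-plate vehicle wells. The cells, five cancer lines and a healthy fibroblast line, had received library compounds for 48 h at 10 or 5 uM depending on library, with 0.1% DMSO final. Phenoactivity is the Euclidean distance from each plate-position-corrected, correlation-weighted, top-dose replicate-averaged profile to the median vehicle profile.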

A549 = tested on: A549
In short: as §1

DU145 = tested on: DU145
In short: as §1

FB = tested on: FB
In short: as §1

HEPG2 = tested on: HEPG2
In short: as §1

OVCAR4 = tested on: OVCAR4
In short: as §1

| SMILES | Euclidean distance (786-O) | Euclidean distance (A549) | Euclidean distance (DU145) | Euclidean distance (FB) | Euclidean distance (HEPG2) | Euclidean distance (OVCAR4) |
| --- | --- | --- | --- | --- | --- | --- |
| Clc1ccc(C(OCCN2CCCCC2)c2ccccc2)cc1 (stereo unspecified) [Cloperastine hydrochloride] | 0.838 | 1.16 | 1.16 | 0.914 | 1.43 | 1.16 |
| COc1cc(C)[nH]c(=O)c1CNC(=O)c1c(C)n([C@H](C)C2CCN(CC(F)(F)F)CC2)c2ccccc12 | 1.35 | 1.09 |  | 1.42 | 0.588 | 0.987 |
| CCCCCCCCC(=O)NCc1ccc(O)c(OC)c1 [Nonivamide] | 1.37 | 0.987 |  | 0.925 | 0.607 | 1.31 |
| O=c1cccc2n1C[C@@H]1CNC[C@H]2C1 [Cytisine] | 1.35 | 0.65 |  | 1.05 | 1.09 | 2.07 |

Source: the supplement of paper PMC10127200
